Rows were chosen to be rich in hits. Some 2.7% of all compounds tested hit in one or more screens of this group.
HIF-2a block = HIF-2a reporter inhibitors, primary screen, luminescence, 786-0 RCC cells; AID 624352, 2012; 786-0 RCC cells HIF-2a reporter, luciferase luminescence, overnight; 360,000 tested, 0.72% active; inhibition, % at 18.8 µM;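 active = inhibition of the luminescence signal of 40% or more relative to plate controls, in a single-dose primary screen at 18.75 µM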
CF NFkB inh = inhibitors of PAF-induced NF-kB signaling, primary screen, cell-based, GFP fluorescence, uHTS; KKLEB NF-kB-GFP reporter, GFP fluorescence overnight; inhibition, % at 5 µM; 360,000 tested, 0.86% active;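 active = at least 50% inhibition at 5 µM, scaled per plate between neutral and stimulator controls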;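 also: PAF is a Pseudomonas aeruginosa culture filtrate used as stimulus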
Peg3 promoter = Peg3 promoter-driven luciferase inhibitors, primary screen, cell-based, HeLa, luciferase luminescence | inhibition, % at 20 µM | HeLa PEG-Prom luciferase reporter, overnight | 360,000 tested, 1.7% active | AID 588405, 2011;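 active = inhibition of at least 50% at 20 µM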
KKLEB cytotox = cytotoxicity in KKLEB CF airway cells, primary screen, cytotoxicity control for CF NF-kB inhibitor project, cell-based, uHTS, fluorescence assay plates | KKLEB CF airway cells viability, ATPlite luminescence, overnight; hits give low values; cells stimulated with P. aeruginosa culture filtrate | activity change (cytotoxicity), % at 5 µM | 360,000 tested, 0.36% active | AID 602141, 2011;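 active = corrected activity change at or below -50% at 5 µM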
MITF TRPM1 inh = inhibitors of MITF-dependent TRPM1 promoter reporter, primary screen, cell-based, SK-MEL-5, single point, luciferase; SK-MEL-5 TRPM1 promoter luciferase, 24 h; inhibition, % at 12.5 µM; 330,000 tested, 0.83% active; AID 488899, 2010;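 active = mean inhibition across replicates of 60% or more, whatever share of single replicates reaches that level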
Shn3 inh set2 = reduction of Shn3 3'UTR firefly luciferase signal, primary screen, Schnurri-3 inhibitor project, cell-based, Clone20 osteoblasts, set 2; inhibition, % at 12.5 µM; Clone20 osteoblast Shn3 3'UTR firefly luciferase, 24 h; 360,000 tested, 0.52% active;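 active = mean inhibition of at least 75% with every replicate also reaching 75%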
Mdm2-MdmX confirm = retested Mdm2-MdmX interaction blockers, confirmation, cell-based, luminescence, single concentration, set 2; shares compounds with HIF-2a block; SaOS-2 split-luciferase Mdm2/MdmX complementation; inhibition, % at 8 µM; 740 tested, 99% active; AID 504601, 2011;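 active = mean inhibition of the luminescence signal across two replicates at or above 26 percent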
HIF-2a inh conf = HIF-2a reporter inhibitor retest, confirmation, luminescence, 786-0 RCC cells. inhibition, % at 18.8 µM. 1,800 tested, 56% active. HIF-2a luciferase reporter luminescence, overnight. AID 651580, 2012. shares compounds with HIF-2a block;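 active = mean inhibition across four replicates of at least 40 percent at the single tested concentration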
HIF-1a cs = HIF-1a luciferase reporter signal reduction – MiaPaCa-2 cells, single concentration, counter-screen for HIF-2a inhibitor project, confirmation; shares compounds with HIF-2a block; MiaPaCa-2 HIF-1a luciferase reporter, desferoxamine, overnight; inhibition, % at 18.8 µM; 1,800 tested, 72% active; AID 651589, 2012;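 active = mean inhibition of the reporter signal across four replicates at the single tested dose of 50% or more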
A number is an active result; . = inactive; ? = inconclusive; / = no result shown.

SMILES | HIF-2a block | CF NFkB inh | Peg3 promoter | KKLEB cytotox | MITF TRPM1 inh | Shn3 inh set2 | HIF-2a inh conf | HIF-1a cs | others
Cc1c(C(=O)NCC2CCCO2)oc2ccc(S(=O)(=O)N3CC(C)CC(C)C3)cc12 (stereo unspecified) | 39 | . | . | . | / | . | . | 57
Cc1cccc(N=C2NC(=O)S/C2=C\c2ccco2)c1 | . | . | . | . | . | . | / | /
CCCCC(=O)N(C)c1c(C)nc2ccc(C(=O)N3CCN(S(=O)(=O)CC)CC3)cn12 | . | . | . | . | / | . | / | /
O=C(NC1CCCCCC1)c1ccc([N+](=O)[O-])s1 | 60 | . | . | . | 71 | . | 74 | 77
CCc1c(C)c(C#N)c2nc3ccccc3n2c1NC | . | . | . | . | . | . | / | /
C#CCOCCOCCOCCNc1nc(N2CCN(C(=O)CCCCCCCCCCNC(=O)Cn3cc(CCCCCN)nn3)CC2)nc(N2CCN(C(=O)CCCCCCCCCCNC(=O)[C@@H]([C@H](C)O)n3cc(C)nn3)CC2)n1 | . | . | . | . | . | . | / | /
Oc1ccc(-c2cc(-c3ccc(O)cc3)nc(-c3ccccc3)n2)cc1 | 66 | . | . | . | . | . | . | 104
Cc1nonc1NC(=O)CSc1nc(C2CCCCC2)nc2ccccc12 | 45 | . | . | . | . | . | . | 68
COc1ccc(-c2cc(N)n(S(=O)(=O)c3c(F)c(F)c(F)c(F)c3F)n2)cc1OC | 86.3 | . | 109.7 | . | 98.0 | . | 99.5 | 104.0
COc1ccc(/C=C2\SC(=O)N(CCNC(=O)Cn3[nH]c(=O)c4ccccc4c3=O)C2=O)cc1 | 45 | . | . | . | . | . | 77 | .
C#CCN(C[C@@H]1[C@@H](OC(=O)NCc2ccccc2F)[C@@H](OC(=O)NCc2ccccc2F)Cn2c(=O)ccc(=O)n21)S(=O)(=O)c1ccc(C)cc1 | 95.2 | 76.7 | 96.7 | -85.2 | / | 96.2 | 97.1 | 106.4
CC(=O)Nc1ccc(OCc2cccc3ccccc23)cc1 | 88 | . | . | . | . | . | 97 | 90
Cc1cccc(CS(=O)(=O)c2ncc(Cl)c(C(=O)NCc3ccc4c(c3)OCO4)n2)c1 | 62 | 89 | 103 | . | ? | 94 | 49 | .
Cc1ccc(NC(=O)CSc2nc3ccccc3c(=O)n2CCCN2CCCCC2)cc1Cl | . | . | 114 | . | . | . | / | / | Mdm2-MdmX confirm=103
CC(C)NCC(O)Cn1c2c(c3ccccc31)CCc1c-2cnn1-c1ccccc1 (stereo unspecified) | 41 | . | 104 | . | 85 | . | . | 105
COC1=C(Nc2ccc(OC)cc2)C(=O)c2ccccc2C1=O | . | . | . | . | . | . | / | /
COc1ccc(NC(=O)CSc2ccccn2)cc1OC | . | . | . | . | . | . | / | /
COC(=O)c1ccc2c(c1)C(C)(C)C(/C=C/c1ccc(OC)c(OC)c1OC)=[N+]2C | 95 | . | 107 | . | 101 | 88 | 88 | 107 | Mdm2-MdmX confirm=103
c1ccc(N=NC2=NN(c3ccccc3)CS2)cc1 | . | . | . | . | / | . | / | /
O=C(Nc1ccccc1)C1=C(c2ccccc2)S(=O)(=O)CCS1(=O)=O | 72 | 85 | 109 | -83 | 81 | 95 | 45 | 86
Nc1nc2c(ncn2[C@@H]2O[C@H](CNCc3ccc(Oc4cc(-n5cccn5)ncn4)cc3)[C@@H](O)[C@H]2O)c(=O)[nH]1 | . | . | . | . | / | . | / | /
COc1ccccc1NC(=O)c1nc(S(=O)(=O)Cc2ccccc2)ncc1Cl | 89 | 83 | 105 | -85 | 91 | 99 | 83 | 104 | Mdm2-MdmX confirm=101
Cc1ccc(NC2=C/C(=N\S(=O)(=O)c3cccs3)c3ccccc3C2=O)c(C)c1 | 71 | 96 | 111 | -102 | 105 | 98 | / | / | Mdm2-MdmX confirm=101
CC1(C)Cc2c(sc(NC(=O)COc3cccc4ccccc34)c2C#N)C(C)(C)N1 | 49 | . | 90 | . | . | . | . | 53 | Mdm2-MdmX confirm=103
Cc1ccc(NC(=O)C2c3ccccc3-c3ccccc32)cc1 | . | . | . | . | / | . | / | /
SMILES | HIF-2a block | CF NFkB inh | Peg3 promoter | KKLEB cytotox | MITF TRPM1 inh | Shn3 inh set2 | HIF-2a inh conf | HIF-1a cs | others
CC(C)(C)c1ccc(C(O)CCCN2CCC(C(O)(c3ccccc3)c3ccccc3)CC2)cc1 (stereo unspecified) | 97 | . | 96 | . | 94 | 97 | . | 108
COC(=O)c1cccc(CN2C(=O)C(C)Oc3ccc(C)cc32)c1 (stereo unspecified) | . | . | . | . | / | . | / | /
CNc1cncc(-c2ccc(C)cc2)n1 | . | . | . | . | / | . | / | /
CCCCc1ccc(S(=O)(=O)NC(=O)C2(C)CCN2C(=O)Cc2ccccc2)cc1 (stereo unspecified) | . | . | . | . | / | . | / | /
COc1ccccc1N1CCN(S(=O)(=O)CCNC(=O)C(C)Oc2ccccc2)CC1 (stereo unspecified) | . | . | . | . | / | . | / | /
COC(=O)[C@@]12C[C@@H](CC(=O)N3CCOCC3)C(=O)N(Cc3ccccc3)C1=CCC(C)(C)C2 | . | / | / | / | / | / | / | /
O=C(CCN1C(=O)/C(=C/c2ccccc2)SC1=S)N[C@@H](CO)Cc1ccccc1 | 49.9 | . | 80.3 | . | . | . | / | / | Mdm2-MdmX confirm=98.2
CCOC(=O)[C@]12CCC=C1N(Cc1ccco1)C(=O)[C@H](CC(=O)NCC1CCCCC1)C2 | . | / | / | / | / | / | / | /
COC(=O)[C@@]12C[C@@H](CC(=O)NCc3ccc(C)o3)C(=O)N(Cc3ccc4c(c3)OCO4)C1=CCC(C)(C)C2 | . | / | / | / | / | / | / | /
Nc1ccc(-c2cc(-c3ccc(N)cc3)nc(-c3ccccc3)n2)cc1 | . | . | . | . | . | . | / | /
COc1ccc(/C=N/Nc2cc(C)nc3ccc(OC)cc23)c(OC)c1 | 92 | . | 107 | . | 85 | 96 | / | / | Mdm2-MdmX confirm=103
COc1ccc(-c2cc(-c3ccccc3)c(C#N)c(S(C)(=O)=O)n2)cc1 | 88 | . | 104 | . | . | . | . | 85
COc1ccc(C)cc1N1C(=N)/C(=C2/Nc3ccccc3S2)C(c2ccccc2)C1=O (stereo unspecified) | 83 | . | 91 | . | . | . | . | 88
NC1=NC[C@H](CC2CCCCC2)N1CCc1cc(C(F)(F)F)cc(C(F)(F)F)c1 | 98 | . | 101 | . | . | . | . | 106 | Mdm2-MdmX confirm=100
Cn1nnnc1Sc1ncnc2scc(-c3ccc(F)cc3)c12 | 78 | 60 | 97 | . | 83 | 93 | / | / | Mdm2-MdmX confirm=103
COc1ccc(CN2CCN(C(=O)CCC(=O)c3ccc(C)s3)CC2)cc1OC | . | . | . | . | . | . | / | /

Screens from PubChem.
